pPAFAH FP inh: pPAFAH enzyme inhibitors, primary screen, biochemical, fluorescence polarization, human | Platelet-activating factor acetylhydrolase (Homo sapiens), Q13093 | recombinant pPAFAH, FP-rhodamine probe fluorescence polarization | inhibition, % at 3.39 µM | actives 1.5% (n = 330,000) | AID 463082, 2010;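 active means inhibition above the mean inhibition across the screen plus 3 SD, cut at about 25% in these data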;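 further: inhibitors block binding of the rhodamine activity-based probe so polarization drops; 0% = enzyme with DMSO and 100% = wells lacking pPAFAH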
PME-1 inh: PME-1 inhibitors via competitive probe labeling, primary screen, biochemical, fluorescence polarization, FP-Rh probe, HTS. recombinant PME-1. inhibition, % at 5.9 µM. actives 0.53% (n = 320,000);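 active means inhibition above the campaign mean of all compounds plus 3 SD, cut at about 26% in these data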;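 further: competitive labeling of PME-1 active site by serine hydrolase directed probe; 0% = PME-1 with DMSO and 100% = wells lacking PME-1 enzyme; inhibitors block probe labeling so polarization falls and inhibition rises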
Fam108B counter: mouse Fam108B serine hydrolase inhibitors, primary screen, counter-screen for RBBP9 inhibitor project, biochemical, fluorescence polarization | actives 0.33% (n = 300,000) | recombinant Fam108B, FP-Rh probe fluorescence polarization | inhibition, % at 9.51 µM;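 active means inhibition above the screen mean inhibition plus 3 SD, computed separately per campaign, cut at about 18% in these data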;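 further: inhibitors lower polarization as less probe binds the enzyme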
PAD4 inh: human PAD4 inhibitors, primary screen, biochemical, fluorescence polarization, 1536-well format | Protein-arginine deiminase type-4 (Homo sapiens), Q9UM07 | recombinant PAD4, RCA probe fluorescence polarization | inhibition, % at 6.36 µM | actives 0.41% (n = 330,000) | AID 485272, 2010;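 active means percent inhibition above a cutoff equal to the mean of all tested compounds plus 3 SD, cut at about 15% in these data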;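 further: 0% = PAD4 with RCA probe and DMSO and 100% = probe without PAD4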
GSTO1 inh: inhibitors of recombinant GSTO1, primary screen, counter-screen for RBBP9 inhibitor project, biochemical, fluorescence polarization | activity-based probe fluorescence polarization | inhibition, % at 5.96 µM | actives 1.1% (n = 300,000) | AID 1974, 2009;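 active means inhibition above the campaign mean inhibition plus 3 SD, cut at about 35% in these data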;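 further: 0% = GSTO1-1 with DMSO and 100% = wells lacking GSTO1-1 enzyme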
PAD4 confirm: human PAD4 inhibitors, confirmation, biochemical, fluorescence polarization | inhibition, % at 6.36 µM | shares compounds with PAD4 inh | actives 28% (n = 1,200) | recombinant PAD4, RCA probe fluorescence polarization;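 active means mean inhibition across replicates above the hit cutoff set by the earlier primary screen, cut at about 15% in these data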;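 further: inhibitors block active-site labeling by the probe so polarization falls; 0% = PAD4 with probe and DMSO and 100% = probe without PAD4 enzyme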
Starred values were filed as active, the others as inactive; / = no result given; ! = a repeat was not active. Rows were chosen to be rich in hits. Some 2.3% of all compounds tested hit in one or more screens of this group.

SMILES	pPAFAH FP inh	PME-1 inh	Fam108B counter	PAD4 inh	GSTO1 inh	PAD4 confirm
CCC(=O)N(Cc1cc(=O)[nH]c2ccccc12)c1cccc(C)c1	3	10	-6	46*	-4	33*
O=C(CSc1nccn1Cc1ccco1)Nc1ccccc1	9	2	-2	-2	-5	/
CC1=NN(c2ccc(Cl)cc2)C(=O)C1	1	8	2	31*	36*	3
CC1CC(C)(C)N2C(=O)C3(Nc4ccccc4S3)c3cccc1c32 (stereo unspecified)	10	5	2	23*	4	28*
O=C(NCC1CCCCC1)c1cc2ccccc2cc1O	1	-10	1	-1	-9	/
CCc1ccc(C(=O)/C=C2\Sc3ccccc3NC2=O)cc1	17	5	3	37*	0	42*
CCOC(=O)C1(Cc2cccc(Cl)c2)CCCN(C(=O)C(C)(C)C)C1 (stereo unspecified)	-7	0	3	-12	2	/
CC(Nc1ccc(Cl)cc1)C(=O)NN (stereo unspecified)	6	-4	0	-2	2	/
Cc1ccccc1CNS(=O)(=O)c1c(C)[nH]c(C)c1C(=O)N1CCCCC1	4	-2	2	-5	9	/
CCC(C)C(NC(=O)c1ccccc1NC(=O)c1ccc(OC)cc1)C(=O)NCCCn1ccnc1 (stereo unspecified)	-4	-1	-7	-4	0	/
Nc1ccccc1C(=O)NC1CCCNC1=O (stereo unspecified)	-3	-2	4	29*	4	1
COc1ccc(/C=N/NC(=O)c2cccc(O)c2)cc1Cn1nc(C)c([N+](=O)[O-])c1C	-2	-14	-10	-1	-14	/
CN1CC=C2C(C#N)=C(N)C(C#N)(C#N)C(c3ccsc3)C2C1 (stereo unspecified)	15	-2	0	15*	-1	6
Cn1nnnc1Sc1ncnc2scc(-c3ccc([N+](=O)[O-])cc3)c12	8	3	/	17*	/	10
O=[N+]([O-])c1ccc2nc(-c3ccccc3)n(OCc3ccc(Cl)cc3)c2c1	5	2	4	84*	0	4
CC1SC(=S)N(c2ccc(N(C)C)cc2)C1=O (stereo unspecified)	29*	3	-4	15*	15	3
O=C(CN1CCOCC1)Nc1nc2ccc(Br)cc2s1	3	1	-2	17*	1	9
CCN(c1ccccc1)S(=O)(=O)c1ccc(Cl)c(C(=O)NCc2ccco2)c1	7	4	/	0	/	/
Cc1cc(OC(=O)c2ccccc2)n(CCC#N)n1	5	4	1	40*	29	1
CC(C)C(C(=O)NC1CCCC1)N(CC1CCCO1)C(=O)CNS(=O)(=O)c1ccccc1 (stereo unspecified)	8	-4	-1	26*	-5	-3
CCCCN1C(=O)Nc2ccccc2S1=O (stereo unspecified)	-2	1	3	16*	13	10
COC(=O)CN1C(=O)N/C(=C/c2ccc(C)o2)C1=O	3	9	12	16*	13	2
CC1=NN(c2ccccc2)C(=O)/C1=C\c1ccc(Br)s1	4	4	8	16*	16	-2
CCOc1ccc(C(=O)/C=C/c2ccc(OC)c(OC)c2)cc1	-5	2	-4	2	4	/
Cc1cc2c(cc1C)N(C(=O)CSc1nncn1C)C(C)(C)c1ssc(=S)c1-2	8	8	0	33*	-6	33*
SMILES	pPAFAH FP inh	PME-1 inh	Fam108B counter	PAD4 inh	GSTO1 inh	PAD4 confirm
CN1C(C(=O)N2CCc3ccccc3C2)=CC(c2ccc(F)cc2)=NS1(=O)=O	1	15	1	0	1	/
Cn1ncc2c(Nc3cccc(Cl)c3)nc(Nc3cccc(Cl)c3)nc21	-16	-34	-34	-2	-32	/
C[C@H](NC(=O)OC(C)(C)C)C(=O)NCC1CCC(C(=O)N[C@@H](Cc2ccccc2)C(=O)O)CC1 (stereo partly specified)	-2	5	3	-5	1	/
O=C1CSC2(C(=O)N3CCCc4cccc2c43)N1c1cccc(C(F)(F)F)c1 (stereo unspecified)	-3	-1	1	18*	-3	8
COc1ccc(/C=C/C(=O)N(C)C2CCS(=O)(=O)C2)cc1OC (stereo unspecified)	-1	-6	-2	15*	-3	-5
O=C1NN(c2ccccc2)C(=O)/C1=C\c1ccc2c(c1)OCO2	6	0	2	-2	10	/
CC(C)c1cccc(C(C)C)c1NC(=O)CN1C(=O)NC2(CCCCCCC2)C1=O	1	4	/	18*	/	8
COc1nccc(NCc2ccccc2)c1C#N	1	-1	2	7	3	/
COc1ccc(CCNC(=O)COC(=O)c2ccc(C)s2)cc1	13	5	/	81*	/	-4
COc1ccc(C2C(C#N)=C(N)Oc3c2c(C)nn3-c2ccccc2)cc1Cn1nc(C)c([N+](=O)[O-])c1C (stereo unspecified)	4	5	5	42*	26	8
COc1ccc(NC(=O)CCCNC(=O)Cn2cnc3sc4c(c3c2=O)CCCC4)c(OC)c1	-1	-3	1	35*	-3	4
CCSc1ccc(-c2nn(-c3ccccc3)cc2/C=C(/C#N)C(=O)NC)cc1	3	0	-8	16*	-16	23*
O=C(COC(=O)c1ccc(S(=O)(=O)C(F)F)cc1)Nc1ccccc1C(=O)NC1CC1	8	6	/	15*	/	4
COc1ccc(OC)c(C2NC(=O)c3sc(=S)n(-c4ccccc4)c3N2)c1 (stereo unspecified)	1	10	2	22*	5	35*
COc1ccc(Cl)cc1NC(=O)CSc1sc2c(O)cc(=O)[nH]c2c1C#N	20	-30	-8	-13	-6	/
O=C(COc1ccc(Cl)cc1Br)Nc1ccncc1	0	-12	1	-3	1	/
COCC(=O)N(CCc1ccc(OC)c(OC)c1)Cc1nc2ccccc2c(=O)[nH]1	5	-1	1	22*	2	7
O=C(c1ccccc1-n1cccn1)N1CCc2c([nH]c3ccccc23)C1c1ccccn1 (stereo unspecified)	4	-3	1	-2	1	/
Cc1nn(-c2ccccc2)c(N2CCCC2)c1/C=N/NC(=O)c1cc(-c2ccccc2)nc2ccccc12	-2	-3	-6	1	-7	/
COc1ccc(OC)c(C2C(C#N)=C(N)Oc3c2c(C)nn3-c2ccc(C)cc2)c1 (stereo unspecified)	6	0	11	54*	35*	5
CCOc1ccc(/C=N/NC(=O)c2nnn(-c3nonc3N)c2-c2ccc(OCC)cc2)cc1	3	-5	2	3	6	/

Screening data: PubChem BioAssay, The Scripps Research Institute Molecular Screening Center
